This is an account of results in PubChem BioAssay (NCATS).

Molecules are shown by their SMILES. Records with an inconclusive call do not appear. The source made the active and inactive calls. Unless noted, calls come from the whole dose curve; as a rule, active = well fitted curve in the direction sought with a large enough effect; inconclusive = small, poorly fitted or top-dose-only effect, or another doubt; inactive = no such curve, though single readings can be large; an effect the other way counts as inactive or inconclusive.

Assay [1] can be described thus: Quantitative High-Throughput drug screen in 47 multiple myeloma cell lines against the NCATS MIPE library collection: KMS28BM_JCRB cell viability assay (AID 1919874). Note: nearly all actives have a fitted effect of over 35% in size. The procedure, abridged: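 Viability after 48 h drug exposure was measured as ATP-dependent luminescence. Cells, 500 per well, sat at 37 °C under 5% CO2; DMSO wells set 100%, media-only wells 0%.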
Assay [2] is described as follows: qHTS for identification of novel therapeutic agents for treatment of microphthalmiaassociated transcription factor (MiT) renal cell carcinoma (RCC) (AID 1963991; calls by dose curve). As to conditions: CellTiter-Glo, 48 h; for z-score: stronger effect = lower value; for Potency: active = Z-AUC below -0.8 in all three lines. The method in brief: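 Viability of three TFE3-fusion renal carcinoma lines measured by CellTiter-Glo after 48 h treatment with each of 1912 compounds at 11 concentrations. Responses scaled between DMSO (100%) and empty wells (0%) before curve fitting.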
(In general: In qHTS, concentration-response curves come from the screen itself.)

The nature of assay [3]: qHTS drug screen for cell cycle checkpoint inhibitors in PARPi-resistant BRCA-mutant ovarian cancer cell lines. (AID 1963452; calls by dose curve). As to conditions: PEO1/OlaR viability, CellTiter-Glo luminescence, 96 h; for Z-AUC: stronger effect = lower value. The procedure, abridged: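 PEO1, PEO4 and PEO1/OlaR ovarian cancer cells, 600 per well, exposed 96 h at 37C to a dilution series. Viability read by CellTiter-Glo luminescence, normalized to DMSO and empty wells; activity summarized as Z-AUC.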

The test system of the next assay is 3D7. The assay is described as follows: qHTS profiling for inhibitors of Plasmodium falciparum proliferation (AID 504749). Note: nearly all actives have a fitted effect of over 60% in size. Conditions: P. falciparum in erythrocytes, SYBR Green DNA, 72 h; series mostly up to 28.7 µM. The method in brief: (§1)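 Readout was DNA-dye fluorescence from lysed cultures, ex 485/em 535 nm. Parasitized red cells had grown 72 h with compound; data scaled between 0.29 uM artemisinin and DMSO wells and corrected using vehicle-only plates.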

The next assay deals with AA1029. The description is as above. As to conditions: P. falciparum in erythrocytes, SYBR Green DNA, 72 h; series mostly up to 28.7 µM. The procedure, abridged:
as §1

For another assay, the system named is AS120. The description is as above. As to conditions: P. falciparum in erythrocytes, SYBR Green DNA, 72 h; series mostly up to 28.7 µM. The method in brief: as §1
Another assay deals with ATS189. Described as above. Conditions: P. falciparum in erythrocytes, SYBR Green DNA, 72 h; series mostly up to 28.7 µM. The method in brief: as §1
For the next assay, the system named is ATS95. The description is as above. As to conditions: P. falciparum in erythrocytes, SYBR Green DNA, 72 h; series mostly up to 28.7 µM. The method in brief: as §1
Setting [4] is: TFE3-RCC UOK109 viability, measured here: UOK109 Z-AUC.
[5] abbreviates: TFE3-RCC viability, measured here: UOK124 Z-AUC.
Setting [6] is: TFE3-RCC viability, measured here: UOK145 Z-AUC.
Where [7] appears, read: measured here: PEO1 parental Z-AUC.
Potency is the fitted concentration of half-maximal effect.

Turning to `CC(=O)N[C@H]1[C@@H]([C@H](O)[C@H](O)CO)OC(C(=O)O)=C[C@@H]1N=C(N)N`, in assay [1], the Potency entry is “inactive”. The z-score in assay [2] (setting [4]) was 0.312; in assay [2] (setting [5]), 0.639; in assay [2] (setting [6]) it was 0.195.
On to `Cn1cc(CNCC2CCN(c3ncc(C(=O)NO)cn3)CC2)c2ccccc21`, for which the Potency in assay [1] is 18.7 nM (active); in assay [3], 195 nM (active); in assay [2] (TFE3-RCC UOK109 viability), 166 nM (active). Moreover, the Z-AUC in assay [3] (setting [7]) was -1.95; in assay [3] (measured here: PEO4 Z-AUC), -1.89. In addition, the z-score in assay [2] (setting [4]) was -1.71; in assay [2] (setting [5]), -4.28; in assay [2] (setting [6]), -1.68.
Consider `O=C(O)C(=O)Nc1cccc(C2=NN=N[N]2)c1`, for which the Potency entry in assay [1] was “inactive”. For the same molecule, the z-score amounted to 0.225 in assay [2] (setting [4]), 0.525 in assay [2] (setting [5]) and 0.0651 in assay [2] (setting [6]).
Turning to `C[C@H](O)[C@@H]1C(=O)N2C(C(=O)O)=C(S[C@@H]3CN[C@H](CNS(N)(=O)=O)C3)[C@@H](C)[C@@H]12`, the Potency entry in assay [1] is “inactive”. Moreover, the z-score was -0.714 in assay [2] (setting [4]), 0.967 in assay [2] (setting [5]) and -1.41 in assay [2] (setting [6]).
On to `CC(=O)N[C@@H]1[C@H](O[C@@H]2c3ccc(c(Cl)c3)Oc3cc4cc(c3O[C@H]3O[C@H](CO)[C@@H](O)[C@H](O)[C@H]3NC(=O)CCCCCCCC(C)C)Oc3ccc(cc3Cl)C[C@H]3NC(=O)[C@H](N)c5ccc(O)c(c5)Oc5cc(O)cc(c5)[C@H](NC3=O)C(=O)N[C@H]4C(=O)N[C@H]3C(=O)N[C@@H]2C(=O)N[C@@H](C(=O)O)c2cc(O)cc(O[C@H]4O[C@H](CO)[C@@H](O)[C@H](O)[C@H]4O)c2-c2cc3ccc2O)O[C@H](CO)[C@@H](O)[C@@H]1O`, for which the Potency result in assay [1] was “inactive”. The z-score came out at 0.106 in assay [2] (setting [4]), 0.36 in assay [2] (setting [5]) and 0.292 in assay [2] (setting [6]).
Take `CN1[C@H]2CC(OC(=O)[C@@H](CO)c3ccccc3)C[C@H]1[C@H]1O[C@H]12` (stereo partly drawn): the Potency result in assay [1] is “inactive”. For the same molecule, the z-score in assay [2] (setting [4]) worked out at 0.573; in assay [2] (setting [5]), 0.895; in assay [2] (setting [6]), 0.977.
`C[C@]12CCC(=O)C=C1[C@@H]1CC1[C@H]1[C@H]3[C@@H]4C[C@H]4[C@@]4(CCC(=O)O4)[C@@]3(C)CC[C@H]12` (stereo partly drawn): the Potency in assay [1] was 11800 nM (active). The z-score in assay [2] (setting [4]) is 0.661; in assay [2] (setting [5]), 0.572; in assay [2] (setting [6]), -2.84.
Turning to `CCC(C(=O)O)C1CCC(C)C(C(C)C(O)C(C)C(=O)C(CC)C2OC3(C=CC(O)[C@@]4(CC[C@](C)(C5CC[C@@](O)(CC)C(C)O5)O4)O3)C(C)CC2C)O1` (stereo partly drawn), the Potency in assay [1] was 6620 nM (active); in assay [3], 1380 nM (active); in the assay with 3D7, 794 nM (active); in the assay with AA1029, 891 nM (active); in the assay on AS120, 631 nM (active); in the assay with ATS189 it was 1260 nM (active). In addition, in the assay on ATS95, the Potency is 1120 nM (active). In addition, the Z-AUC was -1.77 in assay [3] (setting [7]) and -1.98 in assay [3] (measured here: PEO4 Z-AUC).
`O=C(O)[C@H](CC(=O)N1C[C@@H]2CCCC[C@H]2C1)Cc1ccccc1`: in assay [1], the Potency result was “inactive”. Moreover, the values for the z-score in assay [2] (setting [4]), in assay [2] (setting [5]) and in assay [2] (setting [6]) were 0.946, 0.446 and 0.344, respectively.
`CN[C@H](CC(C)C)C(=O)N[C@H]1C(=O)N[C@@H](CC(N)=O)C(=O)N[C@@H]2C(=O)N[C@H]3C(=O)N[C@H](C(=O)N[C@H](C(=O)O)c4cc(O)cc(O)c4-c4cc3ccc4O)[C@H](O)c3ccc(c(Cl)c3)Oc3cc2cc(c3O[C@@H]2O[C@H](CO)[C@@H](O)[C@H](O)[C@@H]2O[C@H]2C[C@](C)(N)[C@H](O)[C@H](C)O2)Oc2ccc(cc2Cl)[C@H]1O`: the Potency entry in assay [1] is “inactive”. In addition, the figures for the z-score in assay [2] (setting [4]), in assay [2] (setting [5]) and in assay [2] (setting [6]) were 0.508, 0.868 and 0.133, respectively.
Regarding `N#CNC(=NCCCCCCOc1ccc(Cl)cc1)Nc1ccncc1`, the figures for the Potency in assay [1], in assay [3] and in assay [2] (TFE3-RCC UOK109 viability) were 105 nM (active), 34.7 nM (active) and 7430 nM (active), respectively. Also, the Z-AUC in assay [3] (setting [7]) was -3.38; in assay [3] (measured here: PEO4 Z-AUC), -3.13. In addition, the z-score was -0.809 in assay [2] (setting [4]), -2.82 in assay [2] (setting [5]) and -3.43 in assay [2] (setting [6]).
For the molecule `Cc1cn([C@@H]2O[C@H](CO)[C@@H](O)[C@H]2F)c(=O)[nH]c1=O`, in assay [1], the Potency result is “inactive”. In addition, the z-score in assay [2] (setting [4]) worked out at 0.17; in assay [2] (setting [5]), 0.993; in assay [2] (setting [6]), 0.494.
With `COc1ccc(S(=O)(=O)Nc2cccnc2Nc2ccc(O)cc2)cc1`, the Potency in assay [1] is 33.2 nM (active); in assay [3], 1380 nM (active); in assay [2] (TFE3-RCC UOK109 viability) it was 132 nM (active). In addition, the Z-AUC in assay [3] (setting [7]) is -1.73; in assay [3] (measured here: PEO4 Z-AUC), -1.84. Besides, the z-score is -0.858 in assay [2] (setting [4]), -1.8 in assay [2] (setting [5]) and -1.74 in assay [2] (setting [6]).
`C=C1C[C@@]2(O)O[C@@]3(C[C@H]2C(C)C)[C@H](C)CC[C@H]13`: in assay [1], the Potency result is “inactive”. The z-score was 0.729 in assay [2] (setting [4]), 0.339 in assay [2] (setting [5]) and 0.0529 in assay [2] (setting [6]).
As for `C=C1CCC2[C@](C)(CO)C(O)CC[C@]2(C)C1CC=C1C(=O)OCC1O` (stereo partly drawn), the Potency result in assay [1] was “inactive”. The z-score in assay [2] (setting [4]) is 0.432; in assay [2] (setting [5]) it was -0.457; in assay [2] (setting [6]), 1.09.
The matching figures for `C[C@H]1O[C@H](O[C@H]2[C@H](O)[C@@H](O)[C@@H](O[C@H]3[C@H](O)[C@@H](O)C(O)O[C@H]3CO)O[C@H]2CO)[C@H](O)[C@@H](O)[C@H]1N[C@H]1C=C(CO)[C@@H](O)[C@H](O)[C@@H]1O` (stereo partly drawn): “inactive”, 0.975, 0.169 and 1.64.
Regarding `C[C@@H]1[C@H](C)CC[C@]2(C(=O)O)CC[C@]3(C)C(=CC[C@@H]4[C@@]5(C)C[C@@H](O)[C@H](O)[C@@](C)(CO)[C@H]5CC[C@]43C)[C@@H]12`, the Potency result in assay [1] was “inactive”. Also, the z-score is 0.114 in assay [2] (setting [4]), 0.271 in assay [2] (setting [5]) and 0.0304 in assay [2] (setting [6]).
For `Cc1cnc(Nc2ccc(CN3CCOCC3)cc2)nc1Nc1cccc(S(=O)(=O)NC(C)(C)C)c1`, the Potency in assay [1] is 4690 nM (active); in assay [2] (TFE3-RCC UOK109 viability), 4180 nM (active). In addition, the Z-AUC in assay [3] is -2.02 (inactive); in assay [3] (setting [7]), -1.2; in assay [3] (measured here: PEO4 Z-AUC), -1.56. The z-score in assay [2] (setting [4]) is -1.32; in assay [2] (setting [5]), -0.971; in assay [2] (setting [6]), -1.1.
